# Rows were chosen to be rich in hits. Some 1.4% of all compounds tested hit in one or more screens of this group.
# CFTR F508del cor: correctors of CFTR F508del function in bronchial epithelial cells; CFBE cells, YFP halide quenching; stimulated with forskolin plus potentiator P3; % fluorescence drop versus neutral controls; hit rate 0.36% among 350,000; activity (quench increase), % at 7.58 µM; AID 720511;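 active = mean added fluorescence quench of at least 8% versus neutral control, with both replicates also reaching 8%; inconclusive = only one of the mean or replicate conditions met; inactive = mean below 8% and not both replicates reaching 8%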;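 note: cells transiently co-express mutant CFTR-F508del with the halide-sensitive YFP; corrector assay measuring rescue of mutant channel to the surface after 24 h compound exposure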
# ARNT TACC3 PPI: disruptors of human ARNT/TACC3 interaction | AlphaScreen His-ARNT PAS-B/GST-TACC3 binding, luminescence; TACC3 fragment carries E629A point mutation | Q9Y6A5 | inhibition, % at 9.99 µM | hit rate 0.66% among 390,000;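 active = mean inhibition of replicates at least 50% and at least half of replicates each reaching 50%; inconclusive = half or more replicates reach 50% but mean below 50%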;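 note: 0% = complete ARNT plus TACC3 wells and 100% = ARNT alone without TACC3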
# C2C12 statin: suppression of simvastatin myotoxicity | C2C12 myotubes + simvastatin, ATP luminescence, 48 h; scaled: DMSO 0, geranylgeraniol control 100 | rescue of ATP level, % at 7.49 µM | hit rate 0.78% among 330,000 | AID 602340;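 active = mean ATP rescue above about 67%, or every replicate alone reaching that limit, limit read from the data, passing the limit was not always enough; inconclusive = no clear call, values can overlap the other calls; inactive = mean under the limit and some replicate under it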;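 note: myotubes were challenged with 10 µM simvastatin during compound exposure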
# PglD DTNB: inhibitors of Campylobacter jejuni PglD acetyltransferase | inhibition, % at 12.5 µM | AID 602405 | purified PglD enzyme, DTNB colorimetric CoA detection | hit rate 0.098% among 360,000; in the data active = inhibition above about 16%, passing the limit was not always enough; inconclusive = no clear call, values can overlap the other calls
# PglD confirm: PglD (C. jejuni) inhibition confirmation | shares compounds with PglD DTNB | Purified C. jejuni PglD, DTNB absorbance 412 nm | inhibition, % at 20 µM | 320 tested, under 10 active | AID 743156;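 active = mean inhibition across replicates of at least 20% with every single replicate also at 20% or more; inconclusive = mean inhibition at least 20% but some replicate falls below 20%; inactive = mean inhibition under 20% and not all replicates reach it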;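 note: initial rate of CoA release by acetyl transfer from AcCoA to the UDP-4-amino sugar; 0% = median of neutral control wells and 100% = median of positive control wells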
# ARNT Alpha ctr: counter-screen for ARNT/TACC3 inhibitors: AlphaScreen artifacts; shares compounds with ARNT TACC3 PPI; His-ARNT PASB-GST AlphaScreen artifact counter-screen, luminescence; AC50, µM (top dose mostly 68 µM), for the others: at the top dose activity change, negative = signal decrease; hit rate 50% among 1,200; AID 651705;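 active = every separate test run was called active for a drop in luminescence, with AC50 within twice the top valid dose, actives reach about 71 µM in these data; inconclusive = the separate test runs disagree in their calls; inactive = all runs inactive, including signal change in the wrong direction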
# * marks the source's active call; other numbers are inactive results; ? = inconclusive; . = no result shown; + = active, no number.
SMILES,CFTR F508del cor,ARNT TACC3 PPI,C2C12 statin,PglD DTNB,PglD confirm,ARNT Alpha ctr
CCn1c(=O)cc(SCC(=O)N2CCN(c3ccccc3OC)CC2)c2ccccc21,.,8,22,33*,?,.
Cc1ccc2c(c1)N(S(=O)(=O)c1ccc(F)cc1)C(C(C)(C)C)CO2 (configuration not stated),.,-2,-1,-2,.,.
Cc1ccc(S(=O)(=O)N(C)C[C@@H]2OCCCC[C@@H](C)Oc3ccc(NC(=O)c4ccncc4)cc3C(=O)N([C@@H](C)CO)C[C@@H]2C)cc1,0,-5,.,0,.,.
O=C(CN1CCCCC1)Nc1ccc(NC(=O)c2ccccc2Cl)cc1Cl,4,-2,.,20*,-2,.
C[C@@H]1CN([C@@H](C)CO)C(=O)c2cc(NS(=O)(=O)c3ccc(Cl)cc3)ccc2O[C@@H](C)CCCCO[C@H]1CN(C)CC1CC1,3,4,.,1,.,.
CCOc1cc(CNCC(O)c2ccccc2)cc(Cl)c1OC (configuration not stated),5,.,12,-4,.,.
COc1ccc(S(=O)(=O)N2CCN(c3ccccc3OC)CC2)cc1,1,-2,-5,3,.,.
CO[C@H]1CN(C)C(=O)c2ccc(NC(C)=O)cc2OC[C@H](C)N(Cc2ccncc2)C[C@H]1C,-1,-2,-3,0,.,.
O=S(=O)(Nc1cccnc1)c1ccc(Br)c2ccccc12,3,-6,12,66*,9,.
CC(Sc1nnc(N)s1)C(=O)Nc1ccc(N2CCOCC2)cc1 (configuration not stated),.,-1,-25,21*,0,.
CCN(CC)c1ccc(C(=O)NNC(=O)CCl)cc1,-2,-1,31,1,.,.
CC(=O)c1cccc(NC(=O)N2CCCC2C(=O)NCc2ccccc2)c1 (configuration not stated),.,21*,.,-4,.,7%
CC(C)c1cccc(-c2csc(C(C)(O)c3ccc(F)c(F)c3)n2)c1 (configuration not stated),1,.,-51,24*,3,.
Oc1c(C(c2ccccn2)N2CCCCC2)cc(Cl)c2cccnc12 (configuration not stated),-2,69*,.,-2,.,8.1µM*
N#Cc1ccc(CC(=O)c2ccccc2)[nH]c1=O,-3,+,-4,-2,.,-12%
COc1cccc2c1-c1c(O)cccc1C2=O,1,9,2,-9,.,.
O=C(C1CCC1)N1CC[C@@H]2[C@H](CO)Nc3ccc(Br)cc3[C@@H]21,4,.,.,.,.,.
c1ccc(CN2CCN(CCCNc3ccc4nnc(-c5ccccc5)n4n3)CC2)cc1,.,57*,-9,3,.,71µM*
Cc1cc(C)c2nc(C)cc(N/N=C/c3ccc(O)cc3)c2c1,-13,55*,-73,-13,.,32µM*
COCc1[nH]nc2c1C(c1ccsc1)C(C#N)=C(N)O2 (configuration not stated),.,-6,.,.,.,.
COCc1ccc(O)c2ncccc12,.,75*,-4,2,.,16µM*
COc1ccc(/C(O)=C2/C(=O)C(=O)N(CCCN3CCOCC3)C2c2ccc(Cl)cc2)cc1 (configuration not stated),5,.,40,24*,-1,.
C[C@@H]1CN([C@H](C)CO)S(=O)(=O)c2ccc(-c3ccc(C#N)cc3)cc2O[C@@H]1CN(C)Cc1cccc(F)c1,6,15,-54,5,.,.
CC(=O)N1[C@@H]2c3ccc(-c4ccccc4)c(=O)n3C[C@@H]2[C@@H](CO)[C@@H]1C(=O)N(C)C,3,-9,-15,3,.,.
COc1ccc(NC(=O)c2c(C)noc2C)cc1S(=O)(=O)N1CCCCC1,0,.,-8,1,.,.
SMILES,CFTR F508del cor,ARNT TACC3 PPI,C2C12 statin,PglD DTNB,PglD confirm,ARNT Alpha ctr
COc1ccc(NC(=O)CC2SC(=NCC3CCCO3)NC2=O)cc1 (configuration not stated),0,-4,.,26*,-2,.
O=C1C[C@@H]2c3c(cccc3CN1Cc1ccccc1Cl)C[C@@H](O)[C@H]2O,-2,-1,20,-5,.,.
COC(=O)c1ccc(C2C(Oc3ccc(OC)cc3)C(=O)N2CCc2ccc(OC)c(OC)c2)cc1 (configuration not stated),-1,-2,.,35*,-12,.
COc1ccc(-c2csc(NC(=O)CN3C(=O)C4CCCCC4C3=O)n2)cc1OC (configuration not stated),-2,3,5,-3,.,.
CCC(Oc1ccccc1F)C(=O)NCCCn1ccnc1 (configuration not stated),-3,4,-9,37*,-3,.
C[C@H](CO)N1C[C@H](C)[C@H](CN(C)S(=O)(=O)c2ccccc2)Oc2ccc(NC(=O)Nc3cccc4ccccc34)cc2C1=O,2,23,58,-2,.,.
Cc1csc(NC(=O)CSc2ccc(-c3ccccn3)nn2)n1,-2,61*,-2,-6,.,16µM*
COc1ccc(S(=O)(=O)N(C)C[C@H]2Oc3ccc(NC(=O)C4CCCCC4)cc3C(=O)N([C@@H](C)CO)C[C@@H]2C)cc1,-1,-11,-7,-1,.,.
CCOc1cc(CNCc2ccccn2)cc(Cl)c1OC,-2,53*,13,0,.,-30%
O=C1N=C2SCCN2/C1=C\c1ccc(Cl)cc1,.,-3,.,30*,-2,.
c1ccc(-c2nnc(-c3ccccn3)nc2NCc2cccnc2)cc1,.,.,.,.,.,0.69µM*
COc1ccc(/C=N/Nc2nncn2N)cc1Br,-2,55*,1,1,.,-19%
Oc1ccccc1C=NNc1nc2ccccc2s1,6,1,6,-6,.,.
COc1ccnc(CSC(N)=Nc2ccccc2C(F)(F)F)c1,.,26,.,.,.,.
COc1cc(OC)cc(C(=O)OCC(=O)Nc2nnc(-c3ccccc3)o2)c1,0,5,0,0,.,.
COc1ccc(N(C(C)=O)c2nc3ccccc3[nH]2)cc1,-3,53*,1,3,.,-8%
CC(=O)Nc1ccc2nc3ccccc3nc2c1,-1,32*,0,.,.,-14%
Clc1ccc(SCc2csc(N3CCOCC3)n2)cc1,-1,-2,.,.,.,.
C[C@@H]1CN([C@@H](C)CO)C(=O)c2cc(C3=CCCCC3)cnc2O[C@H]1CN(C)C(=O)CN1CCOCC1,0,-5,-4,5,.,.
O=C(CNC(=O)c1ccco1)Nc1ccc(N2CCCCCC2)cc1,2,0,-9,24*,-4,.
O=C(NCCCN=C1NS(=O)(=O)c2ccccc21)c1ccncc1,.,1,-12,25*,2,.
COc1cccc(NC(=O)CN(C)C(=O)CN2C(=O)NC3(CCCC3)C2=O)c1,3,-2,6,1,.,.
COc1ccc(C(=O)c2ccc(OC)c(OC)c2)cc1OC,.,-5,.,.,.,.
N#CC1=C(N)Oc2cc(N)ccc2C1c1cccc(F)c1 (configuration not stated),10*,-7,-46,72*,1,.
c1ccc(-c2nnc(-c3ccccn3)nc2NCCN2CCOCC2)cc1,.,.,.,.,.,0.83µM*
Cn1nnnc1SCCNS(=O)(=O)c1ccccc1,.,-5,-4,22*,?,.

# From PubChem
